The nature of test [1]: qHTS of pediatric cancer cell lines to identify multiple opportunities for drug repurposing: Confirmatory screen for TC32 cells (AID 1347118).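 Note: potency is the fitted concentration of half-maximal effect; cells exposed to compound for 48 h before the read; nearly all actives have a fitted effect of over 65% in size.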 Conditions: TC32 Ewing sarcoma cells viability qHTS. Summed up:
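Luminescent ATP read-out (CellTiter-Glo) of metabolically active TC32 cells after 48 h exposure. Concentration-response curves came from 11-point (MIPE, 0.78 nM–46 µM) or 8-point (NPC, 0.59 nM–46 µM) primary titrations; follow-up used 11 points.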
Background: Quantitative high-throughput screening tests each substance at several concentrations.

Test [2] is described as follows: qHTS of pediatric cancer cell lines to identify multiple opportunities for drug repurposing: Confirmatory screen for U-2 OS cells (AID 1347122). Note: nearly all actives have a fitted effect of over 65% in size. The note with it: U-2 OS osteosarcoma cell viability; series mostly up to 45.9 µM. The method, boiled down:
(§1)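 Cells (500-1,000/well) in growth media were settled 5 h at 37 degrees C, then given compounds for 48 h. Viability was read as CellTiter-Glo luminescence. Primary runs used MIPE at 11 points (0.78 nM-46 µM) and NPC at 8 points (0.59 nM-46 µM); follow-ups used 11 points.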

Test [3] in a line: qHTS of pediatric cancer cell lines to identify multiple opportunities for drug repurposing: Confirmatory screen for Rh41 cells (AID 1347123).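 Note: 48 h compound exposure; nearly all actives have a fitted effect of over 60% in size.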 Note: potency is the fitted concentration of half-maximal effect. The note with it: Rh41 rhabdomyosarcoma cells, viability/cytotoxicity qHTS; series mostly up to 45.9 µM. Summed up:
as §1

A short description of test [4]: qHTS of pediatric cancer cell lines to identify multiple opportunities for drug repurposing: Confirmatory screen for RD cells (AID 1347124).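 Note: cells exposed to compound for 48 h before viability readout; nearly all actives have a fitted effect of over 65% in size.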 Note: potency is the fitted concentration of half-maximal effect. Conditions: RD rhabdomyosarcoma cell viability; series mostly up to 45.9 µM. The method, boiled down: as §1
A short description of test [5]: qHTS of pediatric cancer cell lines to identify multiple opportunities for drug repurposing: Confirmatory screen for Rh18 cells (AID 1347125). Note: nearly all actives have a fitted effect of over 55% in size. Note: potency is the fitted concentration of half-maximal effect. The note with it: Rh18 rhabdomyosarcoma cells, viability; series mostly up to 45.9 µM. Summed up: as §1
Test [6] in a line: qHTS of pediatric cancer cell lines to identify multiple opportunities for drug repurposing: Confirmatory screen for Rh30 cells (AID 1347126). Note: nearly all actives have a fitted effect of over 55% in size. Note: potency is the fitted concentration of half-maximal effect. Conditions: Rh30 rhabdomyosarcoma cell viability; series mostly up to 45.9 µM. Summed up: as §1
Test [7] can be described thus: qHTS of pediatric cancer cell lines to identify multiple opportunities for drug repurposing: Confirmatory screen for Saos-2 cells (AID 1347127). Note: potency is the fitted concentration of half-maximal effect; nearly all actives have a fitted effect of over 60% in size. Conditions: Saos-2 osteosarcoma cell viability. Summed up: as §1
A short description of test [8]: qHTS of pediatric cancer cell lines to identify multiple opportunities for drug repurposing: Confirmatory screen for OHS-50 cells (AID 1347128).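 Note: compound exposure lasted 48 h at 37 degrees C; nearly all actives have a fitted effect of over 55% in size.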 Note: potency is the fitted concentration of half-maximal effect. Conditions: OHS-50 osteosarcoma cells viability; series mostly up to 45.9 µM. The method, boiled down: as §1
Test [9] is described as follows: qHTS of pediatric cancer cell lines to identify multiple opportunities for drug repurposing: Confirmatory screen for MG 63 (6-TG R) cells (AID 1347119). Note: nearly all actives have a fitted effect of over 55% in size. The note with it: MG-63 (6-TG resistant) osteosarcoma viability; series mostly up to 45.9 µM. The source says:
Drug repurposing or repositioning has been offered as a strategy for drug development in oncology programs. This approach has special potential for childhood cancers and other rare or orphan diseases, where the expected return on new drug development has been a disincentive to pharmaceuticals.
In this project we exploit the poly-pharmacology of drugs to discover new indications via phenotypic screening of a panel of 19 well-characterized cell lines derived from solid tumors seen in children and adolescents. The goal is to identify approved drugs with previously unrecognized anticancer properties that has the potential to reveal new mechanisms and biological processes involved in carcinogenesis or drug resistance. We employed a titration-based paradigm (quantitative high-throughput screening or qHTS), where all compounds were tested at multiple concentrations for their effect on cell viability. […] We screened the NIH Chemical Genomics Center (NCGC) Pharmaceutical Collection (NPC) and Mechanism Interrogation Plate (MIPE) small molecule collections of approved and investigational compounds against these cell lines; and measured metabolically active cells after 48 hours of compound treatment as a proxy for cell viability. […]
[1] Shen, M et al. Quantitative high-throughput phenotypic screening of pediatric cancer cell lines identifies multiple opportunities for drug repurposing. […]

The nature of test [10]: qHTS of pediatric cancer cell lines to identify multiple opportunities for drug repurposing: Confirmatory screen for control Hh wild type fibroblast cells (AID 1347121). Note: nearly all actives have a fitted effect of over 70% in size. The note with it: viability qHTS; series mostly up to 45.9 µM. The method, boiled down:
as §1

Data on four molecules can be found in PubChem BioAssay (NCATS).

SMILES strings stand for the structures. Inconclusive results are not listed. Active and inactive are the calls of the source. Calls come from the whole dose curve; as a rule, active = well fitted curve in the direction sought with a large enough effect; inconclusive = small, poorly fitted or top-dose-only effect, or another doubt; inactive = no such curve, though single readings can be large; an effect the other way counts as inactive or inconclusive.

With `CC(=O)OCC(=O)[C@@]1(O)CC[C@H]2[C@@H]3CCC4=CC(=O)C=C[C@]4(C)[C@@]3(F)[C@@H](O)C[C@@]21C`, the Potency in test [1] was 14.7 µM (active); in test [3] it was 11.7 µM (active); in test [4] it was 20.8 µM (active); in test [5], 18.5 µM (active); in [6], 13.1 µM (active); in [7], 11.7 µM (active). For the same molecule, the Potency in test [8] is 16.5 µM (active). Besides, in [2], the molecule was called inactive.

Turning to `CC(=O)[C@@]1(O)CC[C@H]2[C@@H]3C[C@H](C)C4=CC(=O)C=C[C@]4(C)[C@@]3(F)[C@@H](O)C[C@@]21C`, in test [1], the Potency was 2.93 µM (active). Also, the molecule was called inactive in [9], in [10] and in test [2]. For the same molecule, the Potency result in test [4], in [5], in [6] and in test [8] was “inactive” throughout.

Regarding `O=C(Cn1ccnc1[N+](=O)[O-])NCc1ccccc1`, the Potency in test [1] was 1.85 µM (active). Further, the result in [10] and in test [2] was inactive. Also, the Potency result in test [3], in test [4] and in [5] was “inactive” in each case.

Regarding `COc1cc(C(=O)NCCCCCC(=O)O)cc(OC)c1OC`, the molecule was classed as inactive in test [9], in test [10] and in test [2]. The Potency entry in [3], in test [4], in test [5], in test [6] and in test [8] was “inactive” each time.
